The list is not random: actives were taken first. Their share in the collection is about 0.51%.
Vif-APOBEC3G blk: Vif-A3G binding inhibition | Q9HC16 | HeLa A3G-eYFP + Vif (tagged APOBEC3G with the HIV-1 protein that degrades it), YFP fluorescence, overnight | Potency, µM (series often up to 46.1 µM), inactives show at the highest dose activity, negative = active, usual class: inhibitors | actives 0.076% (n = 410,000) | AID 602310; note: % is set by controls: 0 for no effect and ±100 for the full control effect; nearly all actives have a fitted effect of over 60% in size
Target sequence (Q9HC16 whole entry, looked up): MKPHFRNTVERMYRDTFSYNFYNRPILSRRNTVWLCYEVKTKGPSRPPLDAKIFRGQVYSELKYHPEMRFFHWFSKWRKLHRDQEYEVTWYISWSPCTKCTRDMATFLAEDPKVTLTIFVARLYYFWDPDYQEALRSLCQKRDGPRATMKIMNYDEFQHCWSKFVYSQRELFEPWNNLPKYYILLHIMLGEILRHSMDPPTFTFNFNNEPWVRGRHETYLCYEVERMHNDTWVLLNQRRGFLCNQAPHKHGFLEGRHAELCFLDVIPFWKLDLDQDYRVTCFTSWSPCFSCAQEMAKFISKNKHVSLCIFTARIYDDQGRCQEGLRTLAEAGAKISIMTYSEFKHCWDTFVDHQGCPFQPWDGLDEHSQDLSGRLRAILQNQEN
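HeLa cells stably expressing Vif and C-terminally eYFP-tagged A3G, seeded overnight at 37 deg C, then exposed to compound by pintool overnight at 37 deg C. Rise in yellow fluorescence (Ex 488/Em 500-530, Acumen) marks blocked Vif-driven A3G degradation.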
Epigenetic reg: epigenetic control regulation, reporter derepression | murine LDR cells, GFP reporter derepression, 30 h | Potency, µM (titrated, usually from 53.9 µM), inactives show at the highest dose GFP activation, hits mostly activators | actives 0.2% (n = 280,000) | AID 1865; note: % of control where 0% means no effect; nearly all actives have a fitted effect of over 60% in size
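Readout is the number of GFP-expressing murine LDR cells, counted by cytometry following washing. Cells were treated with compound for 30 h at 37 C; the stably integrated CMV-GFP locus is normally silent.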
PINK1 expr mod: modulators of PINK1 expression; actives 0.2% (n = 410,000); AID 624263; Potency, µM (titrated, usually from 76.6 µM), for the others: at the top dose activation (PINK1 increase), most hits filed as activators; PINK1 immunofluorescence, high-content cytometry, 24 h; active = well fitted activation curve with a large enough effect; inconclusive = small, poorly fitted or top-dose-only effect; cell line not stated here; note: % of control where 0% means no effect; nearly all actives have a fitted effect of over 65% in size
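Stable cell line treated 24 h with compounds at 5 concentrations (CCCP controls), then fixed and immunostained for PINK1 plus nuclear and cell stains; PINK1 immunofluorescence quantified by laser-scanning microplate cytometry.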
Vif-A3F inh: blocks the Vif interaction with APOBEC3F. HeLa A3F-eYFP + Vif (tagged APOBEC3F with the HIV-1 protein that degrades it), YFP fluorescence increase. Potency, µM (series often up to 46.1 µM), for inactives: at the highest dose activity, negative = active. actives 0.2% (n = 390,000). AID 602313; note: % of control where 0% means no effect; nearly all actives have a fitted effect of over 65% in size
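HeLa cells stably expressing A3F-eYFP plus Vif, plated and incubated overnight at 37 deg C, then exposed to compounds overnight at 37 deg C. Blocked degradation read as raised yellow fluorescence (Ex 488/Em 500-530).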
Active calls of the source: *; ! = not active in a repeat; [ ] = dose if it differs, or a comment. Unless noted, calls come from the whole dose curve; as a rule, active = well fitted curve in the direction sought with a large enough effect; inconclusive = small, poorly fitted or top-dose-only effect, or another doubt; inactive = no such curve, though single readings can be large; an effect the other way counts as inactive or inconclusive. Potency is the fitted concentration of half-maximal effect.

What do the screens show for `Cc1cc2nc(SCCOC(=O)Nc3cccc(Cl)c3)nc(C)c2cc1C`?
Vif-APOBEC3G blk: -3%; Epigenetic reg: 0%; PINK1 expr mod: 1%; Vif-A3F inh: 25µM*

What do the screens show for `CSc1nnc(CNS(=O)(=O)c2ccc(F)cc2F)n1-c1ccccc1C`?
PINK1 expr mod: 0%

How did COc1ccc(NC(=O)c2sc3nc4c(cc3c2N)CN(Cc2ccccc2)CC4)cc1OC do in these assays?
Epigenetic reg: 18µM*; PINK1 expr mod: 4%

How did CCOC1=C/C(=C/c2c(N)n3oc(C)cc3nc2=O)C=CC1=O do in these assays?
Epigenetic reg: -1%

What do the screens show for `Cc1ccc(C(=O)Nc2cccc(-c3nc(CNC(=O)c4cccc(N(C)C)c4)c(C)o3)c2)s1`?
PINK1 expr mod: 0%

What do the screens show for `COc1cc(=O)n2c(c1C(=O)NCc1ccc3c(c1)OCO3)CCN(C(=O)c1ccccc1F)CC2`?
PINK1 expr mod: 1%

Results for COc1cc(/C=C2/CCC/C(=C\c3cc(O)c(OC)c(Cl)c3)C2=O)cc(Cl)c1O ?
Vif-APOBEC3G blk: inconclusive; Epigenetic reg: inconclusive; PINK1 expr mod: 0%; Vif-A3F inh: 6.3µM*

Results for Cc1cccc(CNC(=O)c2cnn(-c3nccc(-c4cccs4)n3)c2C2CC2)n1 ?
PINK1 expr mod: -1%

How did Cc1cc(/C=C2\NC(=S)N(C)C2=O)ccc1N1CCCC1 do in these assays?
Vif-APOBEC3G blk: 6.3µM*; Epigenetic reg: inconclusive; PINK1 expr mod: inconclusive; Vif-A3F inh: inconclusive

What do the screens show for `CCCN1C(=O)/C(=C/c2ccc(N3CCCC3)c(C)c2)NC1=S`?
Vif-APOBEC3G blk: inconclusive; Epigenetic reg: 1µM*; PINK1 expr mod: 10%; Vif-A3F inh: inconclusive

What do the screens show for `C=CCCc1ccc(C#N)c(SCc2c(C(=O)OCC)c3cc(OC(C)=O)c(Br)cc3n2C)n1`?
Vif-APOBEC3G blk: 1%; Epigenetic reg: 13µM*; PINK1 expr mod: 2%; Vif-A3F inh: -8%

How did Cc1cccc(-n2c(CCn3nc(C)c([N+](=O)[O-])c3C)n[nH]c2=S)c1 do in these assays?
Vif-APOBEC3G blk: 2%; Epigenetic reg: 0%; PINK1 expr mod: 11µM*; Vif-A3F inh: -2%

How did O=C(NCc1ccccc1Cl)c1cccc2c1C(=O)c1ccc(-c3ccc(OC(F)(F)F)cc3)cc1S2(=O)=O do in these assays?
Vif-APOBEC3G blk: -9%; PINK1 expr mod: inconclusive; Vif-A3F inh: 13µM*

Results for CCC1CN(CCNC(=O)c2ccnc(Cl)c2)Cc2cc(OC)ccc2O1 (stereo unspecified) ?
PINK1 expr mod: 1%

How did CCCC1=[N+](CC(=O)c2ccc(Br)cc2)CCn2cccc21 do in these assays?
Vif-APOBEC3G blk: -23%; Epigenetic reg: 0%; PINK1 expr mod: 4%; Vif-A3F inh: 11µM*

How did Cc1occc1-c1nnc(SCC(=O)Nc2nc(C(C)(C)C)cs2)o1 do in these assays?
Vif-APOBEC3G blk: -4%; Epigenetic reg: 2%; PINK1 expr mod: 14µM*; Vif-A3F inh: -2%

What do the screens show for `COCCNC(=S)N/N=C/c1ccc(-c2ccc([N+](=O)[O-])cc2)o1`?
Vif-APOBEC3G blk: inconclusive; Epigenetic reg: inconclusive; PINK1 expr mod: 45µM*; Vif-A3F inh: inconclusive

What do the screens show for `Cc1oc(-c2cccc(NC(=O)c3ccccn3)c2)nc1CNC(=O)C#Cc1ccccc1`?
PINK1 expr mod: 0%

Results for COc1ccc(C(=O)NCc2nc(-c3cccc(NC(=O)c4ccc(C)s4)c3)oc2C)cc1 ?
PINK1 expr mod: -1%

Results for COc1ccc(/C=C/C(=O)CC(=O)/C=C/c2cccc(O)c2OC)cc1O ?
Epigenetic reg: 13µM*

What do the screens show for `CC1CCN(C(=O)C(C)Sc2nc(-c3ccccc3)cc(C(F)(F)F)n2)CC1` (stereo unspecified)?
Vif-APOBEC3G blk: 20µM*!; Epigenetic reg: 4%; PINK1 expr mod: 1%; Vif-A3F inh: -4%

Results for C[C@@H]1CN(Cc2ccc3c(c2)CN(Cc2cccc4c2OCO4)CCO3)C[C@H](C)O1 ?
PINK1 expr mod: 0%

How did COCC(C)NCc1cc2ccc(OC)cc2nc1N1CCN(c2ccc(F)cc2)CC1 (stereo unspecified) do in these assays?
PINK1 expr mod: 4%

What do the screens show for `CC(C)c1c(C(=O)NCc2ccccn2)cnn1-c1nccc(-c2ccccc2F)n1`?
PINK1 expr mod: 1%

Results for NC(=S)n1[nH]c(-c2ccc([N+](=O)[O-])cc2)c(N=Nc2ccc(O)cc2)c1=O ?
Vif-APOBEC3G blk: 0%; Epigenetic reg: 3%; PINK1 expr mod: 1%; Vif-A3F inh: -2%

Results for COC(=O)CSCc1nc2ccccc2[nH]c1=O ?
Vif-APOBEC3G blk: -11%; Epigenetic reg: 25µM*; PINK1 expr mod: 1%; Vif-A3F inh: inconclusive

What do the screens show for `COc1cccc(CN2CCc3nnc(CCc4ccccc4)n3CC2)c1OC`?
PINK1 expr mod: 1%

Results for Cc1c(Cl)cccc1-c1ccc(/C=C(\C#N)c2nc3ccccc3[nH]2)o1 ?
Vif-APOBEC3G blk: inconclusive; Epigenetic reg: inconclusive; PINK1 expr mod: 4%; Vif-A3F inh: 13µM*

How did Cc1ccc(-c2ccc(/C=N/NC(N)=S)o2)cc1 do in these assays?
Vif-APOBEC3G blk: -19%; Epigenetic reg: inconclusive; PINK1 expr mod: 0%; Vif-A3F inh: 5.6µM*

Results for Cc1ccccc1NC(=O)c1sc2nc3c(cc2c1N)CN(Cc1ccccc1)CC3 ?
Epigenetic reg: 4%; PINK1 expr mod: 8%

Results for OCCN1CCN(Cc2ccc3c(c2)CN(Cc2ccc4ccccc4c2)CCO3)CC1 ?
PINK1 expr mod: -1%

What do the screens show for `COc1ccc(-c2nc3cnc(Nc4ccccc4)nc3n(CCC#N)c2=O)cc1`?
PINK1 expr mod: 11µM*

What do the screens show for `CCN(CC)c1ccc(/C=C/c2ccccn2)cc1`?
Vif-APOBEC3G blk: 3.2µM*

What do the screens show for `COc1ccc(CNc2cccc3[nH]c(C(F)(F)F)nc23)cc1OC`?
Vif-APOBEC3G blk: 0%; PINK1 expr mod: 25µM*; Vif-A3F inh: -8%

Results for CC(C)n1cc(/C=C/c2cc[n+](C)cc2)c2ccccc21 ?
Vif-APOBEC3G blk: 4µM*; PINK1 expr mod: 40µM*; Vif-A3F inh: -498%

How did Cc1cc(C)cc(C(=O)NCCn2cc(C(=O)N3CCSCC3)nn2)c1 do in these assays?
PINK1 expr mod: -1%

How did CCCN1C(=O)S/C(=C\c2ccc(N3CCOCC3)cc2C)C1=O do in these assays?
Epigenetic reg: 0%

How did O=C(Nc1c2c(nn1-c1ccc(Cl)cc1)CS(=O)(=O)C2)c1ccc(Br)cc1 do in these assays?
Vif-APOBEC3G blk: -4%; Epigenetic reg: 0%; PINK1 expr mod: 32µM*; Vif-A3F inh: 1%

Compound activity deposited in PubChem BioAssay by National Center for Advancing Translational Sciences (NCATS).
